GASC-1 inh – human JMJD2C demethylase inhibition; GST-JMJD2C(1-420) H3K9me3 demethylation, DELFIA europium; Q9H3R0; 0.069% of 330,000 active; inhibition, % at 2.35 µM;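 active means more than half of a compound's replicate wells show inhibition beyond 50%, single wells judged on their own value; inconclusive means some, but no more than half, of replicates pass 50% inhibition; inactive means no replicate passes 50% inhibition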;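 further: signal counts dimethyl H3K9 product captured on neutravidin plate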
Mot1-301 SUMO – blocks SUMOylation pathway, rescuing yeast Mot1-301 growth; S. cerevisiae Mot1-301 growth rescue, ATP luminescence, 38.5C; percent above DMSO median, 100 means doubled; growth rescue, % at 18.8 µM; 1% of 320,000 active; AID 2716;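 active means every valid replicate shows activation above 250% relative to neutral control wells; inactive means the rest, any valid replicate at or below 250%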
PHOSPHO1 block – PHOSPHO1 (human) inhibition. Q8TCT1. recombinant PHOSPHO1, absorbance phosphatase assay. inhibition, % at 13.3 µM. 1.1% of 290,000 active; in the data active means inhibition above about 60%
Target sequence (Q8TCT1 whole entry, looked up): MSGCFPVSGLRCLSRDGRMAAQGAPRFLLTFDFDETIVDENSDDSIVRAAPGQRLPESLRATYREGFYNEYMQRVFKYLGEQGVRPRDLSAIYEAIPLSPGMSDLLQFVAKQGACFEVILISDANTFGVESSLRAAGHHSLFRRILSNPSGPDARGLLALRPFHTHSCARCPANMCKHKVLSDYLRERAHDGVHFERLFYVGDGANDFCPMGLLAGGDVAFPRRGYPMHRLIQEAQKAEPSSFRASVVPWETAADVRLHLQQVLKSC
PvdQ acylase – P. aeruginosa PvdQ acylase inhibition; inhibition, % at 10 µM; 0.063% of 340,000 active; AID 488965; purified PvdQ acylase, fluorescence plate reader; in the data active means inhibition above about 30%, passing the limit was not always enough; inconclusive means no clear call, values can overlap the other calls
HDAC3 inh – blocks human histone deacetylase 3; AID 2718; 0.15% of 320,000 active; inhibition, % at 8.3 µM; O15379; recombinant HDAC3, fluorogenic peptide/trypsin coupled, fluorescence; in the data active means inhibition above about 26%, passing the limit was not always enough; inconclusive means no clear call, values can overlap the other calls
Target sequence (O15379 whole entry, looked up): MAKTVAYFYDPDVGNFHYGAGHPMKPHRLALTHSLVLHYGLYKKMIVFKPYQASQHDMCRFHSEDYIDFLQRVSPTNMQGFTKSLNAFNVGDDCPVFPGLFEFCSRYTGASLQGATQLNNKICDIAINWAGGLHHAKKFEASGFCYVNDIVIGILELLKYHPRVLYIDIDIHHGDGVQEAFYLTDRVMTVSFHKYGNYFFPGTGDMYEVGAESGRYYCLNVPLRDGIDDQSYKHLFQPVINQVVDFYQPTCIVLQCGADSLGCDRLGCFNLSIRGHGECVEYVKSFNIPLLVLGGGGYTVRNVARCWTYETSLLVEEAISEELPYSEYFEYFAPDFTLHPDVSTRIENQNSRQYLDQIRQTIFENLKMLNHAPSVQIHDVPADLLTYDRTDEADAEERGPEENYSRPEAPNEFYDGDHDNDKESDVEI
pCIP destab – p/CIP protein destabilization; Q05BA5; F442A p/CIP-EGFP cells, EGFP fluorescence, 16 h; decrease of EGFP signal, % at 10 µM; 0.01% of 290,000 active; AID 1984;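 active means EGFP signal decrease of at least 30% at 10 µM or well 3 SD below plate mean, unless failing retest; inactive means the rest, including hits failing retest or dose response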
Mot1 SUMO dose – inhibits SUMO pathway, affecting Mot1-301 yeast growth | AID 493004 | 2,300 tested, under 10 active | growth activity, percent, % at 42 µM | shares compounds with Mot1-301 SUMO | S. cerevisiae Mot1-301 galactose growth, ATP luminescence, 24 h; -100 = growth of slx-deleted rescue strain;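 active means Signal drops as the depositor expects, and the fitted half-maximal dose is no more than ten times the top valid tested dose; inconclusive means Poor fit, or a flat curve whose signal drops by 30% to 70%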;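 further: more negative values mean stronger growth rescue toward the control strain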
Of the large screens only hits and unclear results are named; the others gave an inactive call (follow-up assays come after a bar, where shown); ! = repeats disagree. An excerpt weighted towards active compounds, which were near 2.2% of everything screened.

COc1cccc(S(=O)(=O)Nc2cccc(C(=O)N3CCOCC3)c2)c1	Mot1-301 SUMO 477.8 | Mot1 SUMO dose inactive
O=C(N=C1SC2CS(=O)(=O)CC2N1c1ccc(F)cc1F)C1CC1 (stereo not drawn)	none
C[C@@]12C(=O)Nc3ccc(F)cc3C(=O)N1[C@H]1c3ccccc3OC[C@@H]1[C@@H]2c1ccccc1	Mot1-301 SUMO active (no result: PHOSPHO1 block, pCIP destab) | Mot1 SUMO dose inactive
CCNC(=O)NC1c2ccccc2CSc2ccccc21 (stereo not drawn)	Mot1-301 SUMO 614 (no result: PHOSPHO1 block, pCIP destab) | Mot1 SUMO dose inactive
CCN(CC)/C(=N\S(=O)(=O)c1ccc(F)cc1)c1ccccc1	Mot1-301 SUMO 551 | Mot1 SUMO dose inactive
O=C(N=C1SC2CS(=O)(=O)CC2N1c1ccc(F)c(Cl)c1)C1CC1 (stereo not drawn)	Mot1-301 SUMO 517.7 | Mot1 SUMO dose inactive
CC(C)(C)NC(=O)CSc1nnc(-c2c[nH]c3ccccc23)o1	none
C=CCn1c(CCC)nc2ccccc21	Mot1-301 SUMO 633.7 | Mot1 SUMO dose inactive
CN(C)S(=O)(=O)c1ccc(C(=O)Nc2cccnc2)cc1	none (no result: HDAC3 inh)
CC(C)CNc1cc(=O)n(C)c(=O)n1C	Mot1-301 SUMO 392 | Mot1 SUMO dose inactive
N/C(Cn1cncn1)=N\NC(=O)c1ccc(Cl)cc1Cl	Mot1-301 SUMO 778 | Mot1 SUMO dose inactive
COc1ccccc1NC(=O)N1CCN(S(C)(=O)=O)CC1	none
CC[C@@H]1C/C=C\Cc2ccccc2[C@H](C(=O)C[C@@H](O)CC(C)=O)OC1=O	Mot1-301 SUMO 497.3 (no result: GASC-1 inh, PHOSPHO1 block, pCIP destab) | Mot1 SUMO dose inactive
Cc1cc(C)c(NC(=O)CNC(=O)c2cc([N+](=O)[O-])ccc2N2CCOCC2)c(C)c1	Mot1-301 SUMO 507 (no result: PHOSPHO1 block, pCIP destab) | Mot1 SUMO dose inactive
COc1ccc(S(=O)(=O)NCc2ccc3c(c2)OCO3)cc1C	none
COc1ccc(CNC(=O)c2ccc(CS(=O)(=O)c3ccc(C)cc3)o2)cc1	none
COc1ccccc1/C=C/C=N/n1c(-c2n[nH]c3c2CCC3)n[nH]c1=S	none (no result: PvdQ acylase, HDAC3 inh)
Cc1nn(C)cc1C(C(=O)NC1CCCCC1)N(C(=O)Cn1nnc2ccccc21)c1ccc(F)cc1 (stereo not drawn)	none
FC(F)(F)c1cccc(NC(=S)NNC(=S)Nc2cccc(C(F)(F)F)c2)c1	HDAC3 inh inconclusive (no result: PvdQ acylase)
Cc1ccc(SCC(=O)OCC(=O)N(C)C2CCS(=O)(=O)C2)cc1C (stereo not drawn)	none (no result: PHOSPHO1 block, pCIP destab)
COc1ccc(C(=O)Nc2ccc(/C(C)=N/NC(=O)c3ccccc3O)cc2)cc1OC	none (no result: HDAC3 inh)
Cc1cccc(N2CCN(CCCNC(=O)c3ccc(NC(=O)C4=CSCCO4)cc3)CC2C)c1 (stereo not drawn)	Mot1-301 SUMO 444.9 | Mot1 SUMO dose inactive
CN(C)C(=O)C1CCC(=O)N1Cc1cccs1 (stereo not drawn)	none
CN(CC(=O)Nc1ccc(Cl)cc1)C(=O)C1CCCC1	none (no result: GASC-1 inh, Mot1-301 SUMO, PHOSPHO1 block, HDAC3 inh, pCIP destab)
O=C(Nc1nc(-c2ccccc2)cs1)NC1CCCCC1	none
CCOC(=O)N1CCN(C(=O)CSc2ccc(-c3ccc(OC)c(OC)c3)nn2)CC1	none (no result: HDAC3 inh)
Cc1cc(=O)c(C(=O)O)cn1Nc1ccc(Cl)cc1	Mot1-301 SUMO active | Mot1 SUMO dose inactive
C=Cn1cc[n+](CC(=O)c2ccc(-c3ccccc3)cc2)c1	none
CCOC(=O)C(NC(=O)c1ccccc1)(N1CCOCC1)C(F)(F)F (stereo not drawn)	Mot1-301 SUMO active | Mot1 SUMO dose inactive
C/C=C/C(=O)N1c2ccc(C)cc2C(C)=CC1(C)C	Mot1-301 SUMO 962 (no result: HDAC3 inh) | Mot1 SUMO dose inactive
Cc1ccc(-c2noc(COc3ccccc3C)n2)cc1	none (no result: Mot1-301 SUMO)
CCC(C)NCCOc1ccccc1C (stereo not drawn)	Mot1-301 SUMO 386 | Mot1 SUMO dose inactive
O=S(=O)(c1ccc(Cl)nc1)N1CCCCC1	none
Cc1ccc(SCC(=O)O/N=C(\N)c2cccc([N+](=O)[O-])c2)cc1	Mot1-301 SUMO active | Mot1 SUMO dose inactive
NS(=O)(=O)c1ccc(CCNC(=O)c2ccc(Cn3c(=O)[nH]c4ccccc4c3=O)cc2)cc1	none
CCc1nnc2n1N=C(c1ccccc1)CS2	none
CSC1=C(C#N)C(c2ccc(C)cc2)C2=C(CCCC2=O)N1 (stereo not drawn)	HDAC3 inh inconclusive
CC(=O)c1cccc(N2C(=NC(=O)C3CCCCC3)SC3CS(=O)(=O)CC32)c1 (stereo not drawn)	Mot1-301 SUMO 476.9 | Mot1 SUMO dose inactive
Cc1ccc(Cl)c(NC(=O)COC(=O)c2nn(C)c(=O)c3ccccc23)c1Cl	none (no result: PHOSPHO1 block, pCIP destab)
CCOC(=O)c1ccc(CNC(=O)c2cc(COc3ccccc3SC)on2)o1	none
CCCCn1c(N)c(N(CCOC)C(=O)c2cnccn2)c(=O)[nH]c1=O	Mot1-301 SUMO 765.4 (no result: PHOSPHO1 block, pCIP destab) | Mot1 SUMO dose inactive
CCCC1CC(=O)OC1(C)C(=O)CSc1n[nH]c(-c2ccccc2)n1 (stereo not drawn)	none (no result: PvdQ acylase)
CN(C(=O)COc1cc(=O)n(C)c2ccccc12)c1ccc(Cl)cc1	Mot1-301 SUMO 447.2 | Mot1 SUMO dose inactive
COCCn1c(SCC(=O)N2CCCC2)nnc1-c1ccoc1C	Mot1-301 SUMO active | Mot1 SUMO dose inactive
Cc1ccsc1C(=O)OCc1nc2ccsc2c(=O)[nH]1	none (no result: PHOSPHO1 block, pCIP destab)
Cc1[nH]c(C)c(S(=O)(=O)NCCc2ccccc2)c1C(=O)N1CCCC1	none
Cc1ccnc(NC(=O)CC(c2ccccc2)c2ccccc2)n1	Mot1-301 SUMO 432.0 | Mot1 SUMO dose inactive
Clc1ccccc1-c1ccc2ncnc(NCc3cccs3)c2c1	Mot1-301 SUMO 411 (no result: GASC-1 inh, PHOSPHO1 block, pCIP destab) | Mot1 SUMO dose inactive
Cc1ccc(NC(=O)c2cc(S(=O)(=O)N3CCCCC3)c[nH]2)cc1C	none
Cc1c(C(=O)N2CCOCC2)c(S(=O)(=O)Nc2cccc(Br)c2)c(C)n1C	Mot1-301 SUMO 553.1 | Mot1 SUMO dose inactive
COc1ccc(C(=O)N(CCc2ccccc2)Cc2ccccc2)c(OC)n1	Mot1-301 SUMO 658 | Mot1 SUMO dose inactive
CCCc1nn2c(=O)cc(CSCC(=O)Nc3ccc(OC)cc3)nc2s1	Mot1-301 SUMO 539 | Mot1 SUMO dose inactive
COc1ccccc1CC(=O)N1CCOCC1	Mot1-301 SUMO 878 | Mot1 SUMO dose inactive
O=C(COC(=O)c1ccc(Br)o1)NCCc1ccccc1	none
CC[C@H]1C/C=C\Cc2ccccc2[C@H](C(=O)C[C@@H](O)CC(C)=O)OC1=O	none (no result: PHOSPHO1 block, pCIP destab)

Screening results as filed in PubChem BioAssay.
